About 13,000 (27%) of roughly 48,000 compounds showed an effect of 50% or more. The list shows a part of the results.
Each molecule was assayed on Wolbachia pipientis (assay: Anti-Wolbachia Cell-Based Screen). Conditions: 5 µM.
Type: functional
Parameters: scale not given: in the data most compounds retested in dose-response had high values

SMILES | Percent Effect [%]
CCN1CCn2c(C)cnc2C12CCN(C(=O)NCC(C)C)CC2.O=C(O)C(F)(F)F | 99.78
CC(NC(N)=O)C(=O)NCc1cc(Br)ccc1F (centres undefined) | 3.265
NS(=O)(=O)N1CCC(CSc2ccccc2)C1 (centres undefined) | -8.118
Cc1ccc(CN2CCCN(Cc3cscn3)CC2)cc1 | 8.803
CN(Cc1nc(Cc2cccc(C(F)(F)F)c2)no1)C1CCOCC1 | 106.5
c1csc(-c2noc(CN3CCc4c(ncn4C4CC4)C3)n2)c1 | -1.185
CN(C)S(=O)(=O)N1CCC(OCCCc2ccccc2)C1 (centres undefined) | -12.64
CCC[C@H]1CN(S(=O)(=O)c2ccc(CC)s2)C[C@@H]1N | -3.149
Nc1nc(N2CCCCC2)ncc1C(=O)NCc1ccc(F)c(Cl)c1 | 94.05
Cc1noc(CCCC(=O)N2CCN(C)CC2c2ccccc2)n1 (centres undefined) | 7.741
CC(C)(C)C(NC(=O)CCCS(C)(=O)=O)c1ccc(F)cc1F (centres undefined) | 6.458
CC(C)n1ccnc1C1CCCN(c2nc3ccccc3s2)C1 (centres undefined) | 8.79
N#Cc1cc(S(N)(=O)=O)ccc1NC1CCc2ccc(F)cc21 (centres undefined) | -1.199
Cc1cc(NC(=O)N(C)C2CCN(c3ccccc3F)C2=O)n(C)n1 (centres undefined) | -7.553
CCO[C@@H]1C[C@H]2CN(Cc3ccc(C)o3)CCN2C1.O=C(O)C(F)(F)F.O=C(O)C(F)(F)F | -6.795
CO[C@H]1CCN(S(=O)(=O)c2cn(C)cn2)[C@H]1Cc1ccccc1.O=C(O)C(F)(F)F | 1.513
Cn1nc(C#N)c2c1CN(C(=O)c1ccco1)CCC2 | -2.9
CC(C)c1noc(C(C)N2CCN(Cc3ccsc3)CC2)n1 (centres undefined) | 12.33
COC(=O)N1CCCC(C(=O)N2CCCCC2)C1 (centres undefined) | -8.373
O=C(CC(F)(F)F)N1C[C@H]2CC[C@@H]1CN(Cc1ccccc1)C2 | -26.8
Cc1c(Cl)cccc1S(=O)(=O)NCc1cnc(N(C)C)n1C | -2.35
CCOc1ccc(CNCc2cccnc2N(C)C)cc1 | 80.05
CNC(=O)CS(=O)(=O)NC1CCC(C)CC1 (centres undefined) | 97.23
CCN(CC1CCOCC1)C(=O)Cn1cccc(C(F)(F)F)c1=O | -10.75
O=C(O)C(F)(F)F.O=C(O)C(F)(F)F.c1cncc(COCc2n[nH]c3c2CN(Cc2ccco2)C3)c1 | 1.979

SMILES | Percent Effect [%]
CSC(C)(C)CNC(=O)Nc1cccc(-c2nccn2C)c1 | -14.94
CN(C)C1COC2(CCN(C(=O)c3cccc(Cl)c3)CC2)C1.O=C(O)C(F)(F)F (centres undefined) | -2.157
CCn1c(CN(C)C)nnc1C1CCN(c2ccnc(C)c2)CC1 | -12.28
Cc1ccc(CC(=O)N2CCCCC2c2nc(C)cs2)cn1 (centres undefined) | 2.602
O=C1N(C2CCOCC2)CCCC12CCN(c1ncccc1Cl)C2 (centres undefined) | 119
CC(C)n1cnc2c1C(C(=O)NCCC#N)N(Cc1ccccc1)CC2.O=C(O)C(F)(F)F (centres undefined) | -22.73
Cn1cccc1CN1CCC2(CC1)CCN(C(=O)c1cnccn1)CC2.O=C(O)C(F)(F)F | 3.989
Cc1c(CN2CCCC(c3[nH]ncc3S(C)(=O)=O)C2)cnn1C (centres undefined) | 3.915
O=C1NC(c2ccccc2)=N[C@@]12CC[C@@H]1CN(Cc3ccoc3)C[C@@H]12 | -8.675
COCCn1cc(C(=O)N2CCCC2c2cc(C)no2)ccc1=O (centres undefined) | -14.99
Cc1cc(C)nc(C2CCN(C(=O)CO)CC2)n1 | 128.5
O=C(CSc1ccc2c(c1)OCCO2)NS(=O)(=O)C1CCCCC1 | -3.835
Cn1c(=O)n(C)c2nc(Cl)c(CC(=O)c3ccc(F)cc3)n2c1=O | 131.2
Cc1nc(CN(C)C2CCN(Cc3cccc4c3OCCO4)C2)no1 (centres undefined) | 98.62
CC(C)N1CCC(NCc2cccnc2N(C)C)CC1 | 4.897
O=C(CCNC(=O)c1ccc(Cl)cc1)NCc1nc(C2CC2)no1 | -6.02
c1cn(CCn2cnnc2)c(-c2cc3n(n2)CCCNC3)n1 | -4.741
O=C(c1cccs1)N1CCc2c(nc(N3CCCC3)[nH]c2=O)C1 | 120
O=C(c1ccc2c(c1)COC2)N1CCC(Nc2cccnn2)CC1 | 2.056
CCC(=O)N1CCC(Cc2cnc(Nc3cnccn3)cn2)CC1 | 88.17
CC(C)n1ccnc1C1CCN(C(=O)c2ccccc2N(C)C)CC1 | -47.93
COCC(=O)N1CC[C@@H](OCC2CC2)[C@@H]1Cc1cccnc1.O=C(O)C(F)(F)F | 1.513
Cc1ccccc1CSc1nc(N)cc(N2C[C@H](O)[C@@H](N(C)C)C2)n1 | -0.3306
Cc1ccc(CN2CCCn3cnc(COCC4CC4)c3C2)o1.O=C(O)C(F)(F)F | 8.584
O=c1cc(Cn2ccnc2)nc2n1CCCN(S(=O)(=O)C1CC1)C2 | 102.1

SMILES | Percent Effect [%]
Cn1c(NCCC(=O)N2CCCC2)c(C#N)c(=O)n(C)c1=O | 17.52
CCN(C)CCNC(=O)Cc1nc(-c2ccco2)oc1C | -18.21
Cn1c(Cn2ccnc2)nnc1C1CCN(C(=O)c2ccoc2)CC1 | 96.26
O=C(C1CN(c2ncc(F)cn2)CC12CCOCC2)N1CCOCC1 (centres undefined) | -0.101
Cc1cc(C)n(C2CN(C(=O)Cn3c(=O)c(C)nc4ccccc43)C2)n1 | -1.32
Cc1noc(C2(NC(=O)c3cccnc3O)CCCCC2)n1 | 14.46
COCCN(Cc1ccc(F)cc1Cl)C(=O)c1cccc[n+]1[O-] | -30.73
CNC(=O)[C@@H]1C[C@@H](NC(=O)c2ccc(OC)o2)CN1Cc1sccc1C | 3.708
N#Cc1ccc(C(=O)N2C[C@@H](CN3CCCC3)C[C@H](CO)C2)cc1 | 5.863
CC(C)NC(=O)C[C@H]1[C@H]2CN(C(=O)Cc3ccccn3)C[C@@H]12.O=C(O)C(F)(F)F | 0.3737
Cc1ccc(CN(CC(=O)NC2CCOCC2)c2ccc(F)cc2)o1 | -4.166
CCCC(NC(=O)c1cc(C)ccc1C)c1nnn[nH]1 (centres undefined) | -4.44
Cn1cc(CN2C[C@@H]3COC[C@]3(COCC3CC3)C2)cn1.O=C(O)C(F)(F)F | 100.8
COc1ccc(CN2CCCCCC2c2cccs2)c(OC)c1 (centres undefined) | 95.82
Cc1nc(N2CCN(C)CC2)ncc1C(=O)N1CCN(C)CC1 | 120.1
Cc1ccc(C)c(CS(=O)(=O)CC(=O)NC(C)c2ccc(F)cc2F)c1 (centres undefined) | 34.69
O=C(CCS(=O)(=O)C1CCCC1)NCCc1cccc(O)c1 | 0.8082
CC(Cc1cnccn1)NC(=O)COc1ccc(F)cc1F (centres undefined) | 0.5787
CC(C)=CCN1CCN(Cc2nc3ccccc3[nH]2)[C@H]2CS(=O)(=O)C[C@H]21 | -9.753
Cc1ccc(-n2nnc(C(=O)NCC(F)(F)F)c2C2CC2)cc1 | 125.2
COCCC1(CO)CCCN(Cc2ccc(C(F)(F)F)nc2)C1 (centres undefined) | 4.896
Cc1nc(C2CCCN(C(=O)CN3CCCC3=O)C2)sc1C (centres undefined) | -7.822
Cc1nnc(N2CCC(CCN(C)C)CC2)c(C#N)c1C | 18.81
CCN1CCC(CC(=O)N2CCn3cccc3C2c2cccnc2)CC1 (centres undefined) | -1.172

Source: ChEMBL document CHEMBL3988442, “University of Dundee, Small-Polar-MMV Screening Library” (2021)
